Where “and” joins values, the source holds several entries; their conditions need not be identical. Equal entries are not always repeated. This is part of a sample that, as a whole, favours compounds with a hit. Of some 83,000 tested, about 20% had one in any assay.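 The endpoint reported here, percent growth, reads 100 for growth as untreated, 0 for no net growth and -100 for all cells dead.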 Calls of active or inactive are those of the source.
System: UACC-62 melanoma
Assay: NCI-60 one-dose screen, 48 h (100 = growth as untreated, 0 = no growth, -100 = all killed)
Conditions: 4.75 µM
Procedure: Growth inhibition of the UACC-62 human tumor cell line is measured as a screen for anti-cancer activity. Cells are grown in 96 well plates and exposed to the test compound for 48 hours. Compounds are tested at a single concentration, which is 10^-5 M for most compounds. The reported endpoint is percent growth (GI% or GIPRCNT), where numbers from 0 - 100% represent growth inhibition, and numbers from -100% - 0 represent cell death. For example, a value of 40 represents 60% growth inhibition. A value of 0 means no net growth occurred over the course of the experiment. A value of -40 indicates 40% of cells at the beginning of the experiment died by the end of the experiment. A value of -100 means all cells are dead at the end of the experiment.
NCI-60 Human Tumor Cell Lines Screen was performed using the standard one-dose NCI protocol, which is described in more detail at https://dtp.cancer.gov/discovery_development/nci-60/default.htm.
Compounds with GIPRCNT values below 10 were considered active. Activity score was based on GIPRCNT using the following formula: […]
Score is 0 for GIPRCNT values of 100 or above, 50 for GIPRCNT values of 0, and 100 for GIPRCNT values of -100.

Row | SMILES | growth
1 | CC(=O)OCC1OC([S-])C(OC(C)=O)C(OC(C)=O)C1OC(C)=O.[Au+].c1ccc(CN2[CH-]N(Cc3ccccc3)C(c3ccccc3)=C2c2ccccc2)cc1 | -18.6% (active)

Same assay, conditions: 10 µM

Row | SMILES | growth
2 | CC(=O)OCC1OC([S-])C(OC(C)=O)C(OC(C)=O)C1OC(C)=O.[Au+].c1ccc(CN2[CH-]N(Cc3ccccc3)C(c3ccccc3)=C2c2ccccc2)cc1 | 3.54% (active)

Same assay, conditions: 10 µM unless noted

Row | SMILES | growth
3 | CC1(C)C=Cc2c(ccc3c2[N+]([O-])=C2C3=C[C@@]34NC(=O)[C@]5(CCCN5C3=O)C[C@@H]4C2(C)C)O1 | 64.6% (inactive)
4 | Cc1cc[c-]cc1.Fc1c[c-]c(-c2ccccn2)c(F)c1.N#CCC[PH+](CCC#N)c1ccccc1.[Pt+2] | 9.83% (active)
5 | C[C@]12CC[C@H]3[C@@H](C[C@@H]4SC(Nc5ccccc5)=N[C@@]45C/C(=N/O)CC[C@]35C)[C@@H]1CCC2=O | 86% (inactive)
6 | O=C=Nc1ccc(Br)cc1 | 97.4% (inactive)
7 | CC/C(=C(\c1ccc(OCCN2CCOCC2)cc1)c1ccc(OC(=O)Cc2ccccc2)cc1)c1ccc(Cl)cc1 | 99.7% (inactive)
8 | C=CCOC(=O)C(Br)CC (stereo not given) | 98.8% (inactive)
9 | COc1cc2c(cc1OC)-c1c3c(cc4c1[C@@H](C2)N(C)CC4)OCO3 | 45.2% (inactive)
10 | CC(=O)Nc1nc2c(s1)C1=CC[C@H]3[C@@H]4CC[C@H](OC(C)=O)[C@@]4(C)CC[C@@H]3[C@@]1(C)CC2 | 49.5% (inactive)
11 | O=c1c2ccccc2nc(-c2ccccc2Cl)n1-c1nnc(C(F)(F)F)s1 | 10.3% (inactive)
12 | C/C(=C\c1ccn(-c2ccc(N)c(C(F)(F)F)c2)n1)[C@@H]1C[C@@H]2O[C@]2(C)CCC[C@H](C)[C@H](O)[C@@H](C)C(=O)C(C)(C)[C@@H](O)CC(=O)O1 | 20.7% (inactive)
13 | CCCCCCCCCCCCCCCCCC1OCC(COC(=O)O[C@@H](C(=O)O[C@H]2C[C@@]3(O)[C@@H](OC(=O)c4ccccc4)[C@@H]4[C@]5(OC(C)=O)CO[C@@H]5C[C@H](O)[C@@]4(C)C(=O)[C@H](OC(C)=O)C(=C2C)C3(C)C)[C@@H](NC(=O)c2ccccc2)c2ccccc2)O1 (stereo not given in full) | 43.1% (inactive)
14 | CC1(C)CN=C(NN=C(/C=C/c2ccc(C(F)(F)F)cc2)/C=C/c2ccc(C(F)(F)F)cc2)NC1 | -83.8% (active)
15 | CN(C)c1ccc(C=C2C(=O)NC(=O)NC2=O)cc1 | 94.5% (inactive)
16 | CO/N=C1\CC[C@]2(C)[C@H]3CC[C@]4(C)C(=O)CC[C@H]4[C@@H]3C[C@@H]3SC(N)=N[C@@]32C1 | 79.7% (inactive)
17 | CC(=O)Cc1ccc2c(c1)OCO2 | 103% (inactive)
18 | Oc1cc(N2CC2)c(O)cc1N1CC1 | -67.2% (active)
19 | C[C@]12CC[C@H](O)C[C@@H]1CC[C@@H]1[C@@H]2CC[C@]2(C)OC(=O)CC[C@@H]12 | 93.5% (inactive)
20 | Cc1ccc(NC2=N[C@]34CC(=O)CC[C@]3(C)[C@H]3CC[C@]5(C)C(=O)CC[C@H]5[C@@H]3C[C@@H]4S2)c(C)c1 | 39% (inactive)
21 | CCC(Br)(CC)C(=O)NC(N)=O | 100% (inactive)

Row | SMILES | growth
22 | COc1ccc(/C=C(/C)[N+](=O)[O-])cc1OC | 46.1% (inactive) and 23.8% (inactive)
23 | CC[C@@H](C)C(=O)O[C@H]1[C@H](O)[C@H]2[C@@H](CN3C[C@@H](C)CC[C@H]3[C@@]2(C)O)[C@@H]2C[C@]34O[C@]5(O)[C@@H](OC(=O)[C@@](C)(O)CC)CC[C@@]3(C)[C@@H]5[C@@H](OC(C)=O)[C@@H](OC(C)=O)[C@H]4[C@@]21O | 96.1% (inactive)
24 | COc1ccc(N)cc1OC | 97.5% (inactive)
25 | N#CCCc1ccccc1 | 97.2% (inactive)
26 | CC1OC(=O)C(C(C)C)NC(=O)C(C(C)C)OC(=O)C(C(C)C)NC(=O)C(C)OC(=O)C(C(C)C)NC(=O)C(C(C)C)OC(=O)C(C(C)C)NC(=O)C(C)OC(=O)C(C(C)C)NC(=O)C(C(C)C)OC(=O)C(C(C)C)NC1=O (stereo not given) | 5.04% (active)
27 | C[C@@]12CCCc3coc(c31)C(=O)c1cc3c(cc12)C(=O)C1=C(NCCS1(=O)=O)C3=O | -68% (active)
28 | O=Cc1cn(Cc2ccccc2)c2ccccc12 | 32.6% (inactive)
29 | Cc1nnc([S-])o1.[Au+].c1ccc([PH+](c2ccccc2)c2ccccc2)cc1 | 21.3% (inactive)
30 | O=P(O)(Nc1ccccc1)Nc1ccccc1 | 91.8% (inactive)
31 | CCC1(NC(=O)c2cc(F)c(F)c(F)c2F)C(=O)NC(=O)N(C(C)C)C1=O (stereo not given) | 48.6% (inactive)
32 | O=[P+](O)c1cccnc1 | 103% (inactive)
33 | O=C(O)C(F)F | 102% (inactive)
34 | C=C[Se]CC(=O)/C=C/c1ccccc1 | 92.4% (inactive)
35 | Cc1c(C)c(N)c(C)c(C)c1N | 66.3% (inactive)
36 | C=CC[PH+](c1ccccc1)c1ccccc1.C=CC[PH+](c1ccccc1)c1ccccc1.[Pt+2].[S-]c1ncccn1.[S-]c1ncccn1 | 27.7% (inactive)
37 | CSc1cc(/C=C(\C)[C@@H]2C[C@@H]3O[C@]3(C)CCC[C@H](C)[C@H](O)[C@@H](C)C(=O)C(C)(C)[C@@H](O)CC(=O)O2)n(CCNC(=O)OC(C)(C)C)n1 | 43.8% (inactive)
38 | O=C(Cc1ccccc1)c1ccccc1 | 111% (inactive)
39 | C#COc1cccc(Nc2ncnc3cc(NC(=O)CF)ccc23)c1 | 26.4% [6.25 µM] (inactive)
40 | COC[C@H]1OC(=O)c2coc3c2[C@@]1(C)C1=C(C3=O)[C@@H]2CCC(=O)[C@@]2(C)C[C@H]1OC(C)=O | 15.7% (inactive)
